Ecoli rRNA inh: reduced GFP signal of wild-type E. coli, primary screen, bacterial rRNA inhibitor project, GFP/RFP fluorescence, OD600, single point; AID 720706, 2013; E. coli WT GFP vs humanized-ribosome RFP mutants, 24 h; active compounds read low; DMSO median 0, no signal -100; GFP signal change (wild-type ribosome), % (no concentration beside the values); hit rate 1.6% among 350,000;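 active = significant combined selectivity score with lowered wild-type GFP, culture density cut under 30%, mutant RFP and density less affected; inactive = any of these conditions unmet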
MITF act: activators of MITF-driven TRPM1 promoter reporter, primary screen, cell-based, SK-MEL-5, luciferase, single point | activation, % at 12.5 µM | SK-MEL-5 TRPM1-promoter luciferase, 24 h; % of positive control, neutral wells = 0 | hit rate 0.75% among 300,000;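 active = mean activation of at least 80% with every replicate also reaching 80%; inconclusive = mean reaches 80% but some replicate falls short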;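 also: 0% = neutral control wells and 100% = parthenolide positive control wells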
Wnt bcat act: Wnt/beta-catenin pathway activators, primary screen, cell-based, plate reader, single point. Wnt/beta-catenin reporter cell assay, activator. hit rate 1.2% among 300,000. activation, % at 9.35 µM; in the data active = activation above about 30%, passing the limit was not always enough; inconclusive = no clear call, values can overlap the other calls;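 also: 0% = neutral control wells and 100% = positive control wells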
AF4-AF9 inh: inhibitors of AF4 peptide binding to AF9, primary screen, biochemical, AlphaScreen, biotin-AF4 peptide, FLAG-AF9, single point; inhibition, % at 10 µM; hit rate 0.47% among 350,000; AID 651704, 2012; Protein AF-9 (Homo sapiens), P42568;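 active = every replicate reaching a set inhibition limit, whatever the replicate mean, cut at about 25% in these data; inconclusive = mean inhibition reaches that limit but some replicates miss it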;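 also: 0% = plate neutral control median and 100% = total signal loss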
Target sequence (P42568 whole entry, looked up): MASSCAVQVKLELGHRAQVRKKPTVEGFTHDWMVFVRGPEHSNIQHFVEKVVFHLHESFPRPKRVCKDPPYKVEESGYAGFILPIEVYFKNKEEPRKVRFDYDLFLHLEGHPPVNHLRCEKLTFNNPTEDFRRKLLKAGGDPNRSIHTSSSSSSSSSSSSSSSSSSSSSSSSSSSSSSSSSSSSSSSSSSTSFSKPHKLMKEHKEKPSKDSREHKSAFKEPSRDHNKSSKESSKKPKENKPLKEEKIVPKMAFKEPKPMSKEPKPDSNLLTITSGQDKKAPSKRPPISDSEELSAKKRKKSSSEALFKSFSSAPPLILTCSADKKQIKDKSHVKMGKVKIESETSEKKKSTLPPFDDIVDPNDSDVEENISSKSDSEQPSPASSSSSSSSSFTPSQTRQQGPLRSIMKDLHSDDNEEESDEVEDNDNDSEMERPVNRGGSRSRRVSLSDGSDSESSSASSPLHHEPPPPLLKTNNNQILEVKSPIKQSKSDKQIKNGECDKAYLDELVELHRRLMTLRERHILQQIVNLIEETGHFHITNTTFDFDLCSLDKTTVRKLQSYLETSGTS
esBAF inh: Bmi1 luciferase reporter increase in mESCs, primary screen, esBAF inhibitor project, mouse ES cells, Bmi1 luciferase knock-in, single point; 24 h; 100% = twice the neutral-well signal; reporter increase, % at 12.5 µM; hit rate 2% among 350,000; AID 602393, 2012; in the data active = activation above about 40%; inconclusive = no clear call, values can overlap the other calls;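 also: 0% = median of the plate's neutral control wells and 100% = double that signal; a rise in the Bmi1 reporter signal indicates esBAF inhibition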
* = called active by the depositor; ? = inconclusive; · = no result given. Only some compounds are listed: those with a hit (about 3.7% of all), similar ones and a draw of the others.

SMILES	Ecoli rRNA inh	MITF act	Wnt bcat act	AF4-AF9 inh	esBAF inh
Cc1ccc(S(=O)(=O)N[C@@H]2CC[C@H](CCn3cc(C4CC4)nn3)O[C@@H]2CO)cc1	2	·	·	2	1
Fc1ccc(Nc2nc(-c3cccnc3)cs2)cc1	4	68	25	·	·
CCOC(=O)c1nc(C)sc1-c1ccnn1S(=O)(=O)c1ccc(Cl)cc1Cl	-29*	11	-2	0	·
CCn1c2ccccc2c2cc(NC(C)=O)ccc21	·	-4	·	·	-1
COc1ccc(N2CCN(c3ccc(N4C(=O)CC(C)C4=O)cc3[N+](=O)[O-])CC2)cc1 (stereo not drawn)	-29*	-2	0	9	3
CCCS(=O)(=O)N1CCC(C(=O)NCCN2CCC(Cc3ccccc3)CC2)CC1	·	4	·	·	·
CN(CC(=O)Nc1ccc(N2CCOCC2)cc1)C(=O)CCNC(=O)c1ccccc1Cl	1	4	1	-12	·
Cc1ccsc1/C=N/Nc1ccc(F)cc1F	0	95*	10	16	·
O=C(COc1ccc(S(=O)(=O)N2CCOCC2)cc1Cl)N1CCCC1	6	·	-1	42*	5
Nc1c(C(=O)Nc2ccc3c(c2)OCCO3)nnn1CCc1ccccc1	-10	12	12	0	66*
COC(=O)c1cc(=O)n(Cc2cccs2)c(=Nc2ccc(F)cc2)s1	0	·	-2	9	-3
N/C(=N\OC(=O)COc1ccc(Br)cc1Cl)c1cccnc1	·	111*	6	-1	·
Cc1ccc(NC(=O)c2ccc3nccnc3c2)c(C)c1	6	99*	8	2	35
CCOc1ccc(OCc2ccc(C(=O)N(CC)CC)cc2)cc1	-19	8	0	0	78*
CC(=O)c1ccc(OCc2cc(C(=O)N3CCC[C@H]3CO)no2)cc1	7	1	1	8	-2
c1ccc(CCc2nc(-c3ccccc3)no2)cc1	·	71	1	·	46*
CC(C)CCNc1c(-c2cccs2)nc2ccccn12	-26*	2	-1	9	8
CCCc1cc(=O)n2[nH]c(-c3ccc(Br)cc3)cc2n1	·	61	·	·	48*
C/C=C/c1ccc([C@@H]2[C@@H](C#N)N(C(=O)c3cccnc3)[C@@H]2CO)cc1	4	·	·	0	-2
Clc1nc2ccccc2cc1-c1nnn(-c2ccccc2)n1	11	·	27	-5	62*
Cc1ccccc1C(=O)NNC(=S)NC(=O)COc1ccccc1	-22*	5	3	5	·
Cc1cc(C(=O)COC(=O)c2ccc(NC(=O)CC#N)cc2)c(C)n1C1CC1	0	50	9	-5	68*
CCOC(=O)c1cc2sccc2n1CCCN1C(=O)c2ccccc2C1=O	-28*	3	-3	2	-6
COc1ccc(S(=O)(=O)N(C)C[C@@H]2OCCCC[C@@H](C)Oc3ccc(NS(=O)(=O)c4c(C)noc4C)cc3C(=O)N([C@@H](C)CO)C[C@@H]2C)cc1	2	·	·	-1	1
Cc1nc(N)sc1N=Nc1ccccc1C(F)(F)F	-58	159*	28	13	?
SMILES	Ecoli rRNA inh	MITF act	Wnt bcat act	AF4-AF9 inh	esBAF inh
NC(=O)NC(c1ccccc1)c1ccccc1	7	-9	-2	-4	-3
Cc1cc(C(=O)COC(=O)c2cc(Cl)ccc2N)c(C)n1Cc1ccco1	4	106*	10	-3	·
CCCSc1nsc(NC(=O)CCC)n1	-12	113*	20	-23	28
C[C@@H]1CN([C@@H](C)CO)C(=O)c2cccc(NC(=O)C3CCOCC3)c2O[C@@H]1CN(C)C(=O)Nc1ccc2c(c1)OCO2	1	·	·	-3	3
O=CN1N=C(c2ccccc2)CC1c1ccccc1[N+](=O)[O-] (stereo not drawn)	3	8	8	3	·
Nc1nc(-c2cc3ccccc3o2)cs1	-12	102*	56*	-10	?
CC(C)c1ccc(/C=C2\SC(N3CCCC3)=NC2=O)cc1	·	26	41*	·	·
COc1cccc(-c2ccc3ncnc(NCc4cccc(C)c4)c3c2)c1	-1	4	-5	-2	-7
COc1ccc(Cl)cc1NC(=S)NC(=O)c1ccc2c(c1)OCO2	20	9	0	4	2
COc1ccc(Nc2nc(C(=O)N3CCc4cc(OC)c(OC)cc4C3)cs2)cc1	-39*	3	6	1	·
COc1ccc(CN(C)C[C@@H]2OCCCC[C@H](C)Oc3ccc(NC(=O)Nc4ccc(OC)cc4)cc3C(=O)N([C@@H](C)CO)C[C@H]2C)cc1	1	·	·	-1	-1
O=C(C1CCCCC1)N1CC2(C1)[C@H](c1ccccc1)[C@@H](CO)N2C(=O)c1cccnc1	3	·	·	-1	·
CC(C)NC(=O)Nc1n[nH]c(Nc2ccc(Cl)cc2)n1	-18*	·	?	0	·
Nc1c(C(=O)c2ccccc2)oc2ccc([N+](=O)[O-])cc12	-14	57	0	4	·
COC(=O)c1scc(C#N)c1N/N=C(\C#N)S(=O)(=O)c1ccc(Cl)cc1	2	·	1	2	-27
Fc1ccc(OCCCn2ccnc2)cc1	19	2	-1	0	-9
CCOc1ccc(NC(=O)CS(=O)CC(=O)N(CC(=O)NC(C)(C)C)C2CCCC2)cc1 (stereo not drawn)	2	-3	1	14	11
Fc1cccc(F)c1-c1nc2c(s1)CCc1onc(-c3ccc(Br)cc3)c1-2	·	17	-1	·	3
O=C(Nc1ccc(Cl)cc1)c1ccc(-c2ccccn2)s1	2	·	39*	-1	?
Nc1nc(-c2ccc3ccccc3c2)cs1	-24	?	17	3	·
CN(Cc1ccccc1F)C(=O)CN1C(=O)NC2(CCc3ccccc32)C1=O (stereo not drawn)	1	-2	-1	-2	·
COc1ccc(C)cc1NC(=O)COC(=O)c1ccc(OCc2ccc(Cl)cc2Cl)c(OC)c1	10	0	-1	11	·
CCOC(=O)C1(C)CCCCCN1C(=O)c1snnc1C (stereo not drawn)	14	·	-3	-1	-6
Cc1ccc(CNc2nc(C)cs2)cc1	4	143*	27	2	46*
COCC1CN(CCc2ccc(F)cc2)S(=O)(=O)c2c(F)cccc2O1 (stereo not drawn)	-22*	·	-1	-1	·
Clc1ncccc1-c1nnn(-c2ccccc2)n1	-2	99*	34*	-7	4
CC1(C)C[C@H](O)[C@]2(CO)[C@H](O)C[C@]3(C)C(=CCC4[C@@]5(C)CC[C@H](O)C(C)(C)C5CC[C@]43C)[C@@H]2C1 (stereo partly drawn)	0	-10	-10	46*	-2
CC(=O)c1ccc(OCc2cc(C(=O)NC(C)c3cnn(C)c3)no2)cc1 (stereo not drawn)	3	29	20	-3	11
Cc1nn(CC(=O)N2CCN(C34CC5CC(CC(C5)C3)C4)CC2)c(C)c1[N+](=O)[O-]	6	-14	-2	1	·
CCS(=O)(=O)Nc1ccc(C2=NN(C(=S)Nc3ccccc3)C(c3ccco3)C2)cc1 (stereo not drawn)	·	32	·	·	·
